Source: PubChem BioAssay AID686970 (National Center for Advancing Translational Sciences (NCATS), 2013)
The whole screen tested about 360,000 compounds, of which about 6,000 (1.7%) were called active. Where a call stands in place of a potency, no number is given. Inconclusive results (about 8%) are left out. This is one part of a sample in which actives are shown more often than they occur. Values without a mark were called inactive. The call rests on the fitted dose curve; in most records, active means well fitted cell-killing curve with a large enough effect; inconclusive means small, poorly fitted or top-dose-only effect, or effect the other way; inactive means flat fitted curve, though single readings scatter.

Assay: qHTS for induction of synthetic lethality in tumor cells producing 2HG: qHTS for the HT-1080-NT fibrosarcoma cell line;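 further: NT is the 2HG producing partner of a matched IDH1 knockdown line; nearly all actives have a fitted effect of over 55% in size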
Details: HT-1080-NT fibrosarcoma viability, CellTiter-Glo ATP luminescence, 48 h; series mostly up to 46.1 µM
Procedure, shortened: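 750 cells/well, RPMI + 5% FBS; 2 h settle, compound pin-transfer, 48 h at 37 degrees C. CellTiter-Glo 10 min RT, luminescence. Normalized to DMSO and media-only wells.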
Potency means the concentration at half of the fitted maximal effect.

SMILES	Potency	activity, negative = less viability
COc1cccc(CN2CCC(C(=O)NC(c3ccc4c(c3)OCO4)c3ccccn3)CC2)c1 (stereo not drawn)	inactive	–
COc1cc(F)ccc1-c1cc(C(=O)NCC2CCCCC2)[nH]n1	inactive	–
Cc1cc(C)cc(OCC(=O)NNC(=O)c2cc3ccccc3oc2=O)c1	inactive	–
CC1(C)CN(CCc2ccccc2)C(=O)[C@H]1CC(=O)Nc1ccc(Br)cc1	inactive	–
COc1ccc(C2NC(=O)c3ccccc3N2)cc1 (stereo not drawn)	inactive	–
O=C(c1cc(-c2ccc(O)cc2)on1)N1CCCc2ccccc21	inactive	–
COc1ccccc1NC1=NC(c2ccc(Cl)cc2)N=C(N)N1 (stereo not drawn)	10 µM (active)	–
COc1cc(C#Cc2ccc3cc(CCCO)oc(=O)c3c2)cc(OC)c1	4.61 µM (active)	–
CCOC(=O)C1=C(c2ccc(OC)cc2)C(=O)c2ccccc2C1=O	5.8 µM (active)	–
CCN(CC)C(=O)C1=C(C)N(Cc2ccccc2)C(=O)C(CC(=O)NC(c2ccccc2)c2ccccc2)C1 (stereo not drawn)	inactive	–
CC1=NN(c2ccc(Cl)c(C(=O)O)c2)C(=O)/C1=C/c1ccc(-c2ccccc2[N+](=O)[O-])o1	inactive	–
O=C(C[C@H]1C[C@@H]2c3cc(NC(=O)C4CCC4)ccc3O[C@@H]2[C@H](CO)O1)NC1CCCCC1	inactive	–
Oc1cc2c(cc1O)CN(C(=S)NCCc1ccc(Cl)cc1)CCC2	31.6 µM (active)	–
Cc1nn(C)c(C)c1NS(=O)(=O)c1ccc(OC(F)(F)F)cc1	inactive	–
CCOC(=O)c1cc(NC(=O)c2cccnc2)ccn1	inactive	–
COc1ccc(CNC(=O)CCN2C(=O)c3ccccc3C2=O)cc1	inactive	–
CCOc1ccc(Cn2nnc(C(=O)Nc3ccc(OC)cc3OC)c2N)cc1	inactive	–
CC(C)[C@H](NC(=O)c1ccccc1F)C(=O)Nc1cccc(S(=O)(=O)N2CCOCC2)c1	inactive	–
Cc1ccc(C(O)c2ncc(-c3ccccc3F)[nH]2)cc1F (stereo not drawn)	inactive	–
CCc1noc(C)c1C(=O)OCC(=O)c1ccc(NC(=O)CC(C)C)cc1	inactive	–
CN(C)c1nc(=Nc2cccc(Cl)c2)ss1	inactive	–
CCc1nc2ccc(C(=O)N3CCC(O)(Cc4ccccc4)CC3)cn2c1N(C)C(=O)Cc1ccccc1	inactive	–
COc1ccc2sc(N(CCCN(C)C)C(=O)c3ccc(S(=O)(=O)N(C)C4CCCCC4)cc3)nc2c1	inactive	–
CCc1nc2ccc(C(=O)N(C)CCN(C)C)cn2c1N(CC)CCOC	inactive	–

SMILES	Potency	activity, negative = less viability
CNS(=O)(=O)c1ccc2c(c1)[nH]c(=S)n2C	inactive	–
COc1ccc(C(=O)NC2CC(C)(C)NC(C)(C)C2)cc1OC	inactive	–
Oc1ccc(N2CCN(C(=S)NCc3ccccc3)CC2)cc1	9.2 µM (active)	–
CC(C)C[C@H]1CN([C@@H](Cc2ccccc2)CN2CCC[C@@H]2CN2C(=O)C(=O)NC[C@@H]2Cc2ccc(O)cc2)C(=O)C(=O)N1CCc1ccccc1	inactive	–
Nc1ncnc2c1ncn2[C@@H]1O[C@H](CNC(=O)[C@H](N)Cc2cccnc2)[C@@H](O)[C@H]1O	inactive	–
C[C@@H]1CN([C@H](C)CO)S(=O)(=O)c2ccc(C#CC3CCCCC3)cc2O[C@H]1CN(C)C(=O)Cc1ccncc1	inactive	–
O=C1C(Cl)=C(Oc2ccccc2)C(=O)c2ccccc21	4.11 µM (active)	–
COc1ccc(Nc2cc(C)nc(-n3nc(C)cc3C)n2)cc1	1.12 µM (active)	–
COCOCCn1cc(CN2CCS(=O)(=O)N(Cc3ccc(-c4ccccc4)cc3)C(CC(C)C)C2=O)nn1 (stereo not drawn)	inactive	–
Cc1cc(=O)oc2cc(OCCC[n+]3ccccc3)ccc12	inactive	–
CCC1(CC)Cc2ccccc2-c2nc(CCl)[nH]c(=O)c21	inactive	–
N#CCSc1ccccc1NC(=O)CN1C(=O)NC(CCc2ccccc2)C1=O (stereo not drawn)	inactive	–
CCCCCc1c(-c2ccc(OC)c(OC)c2)ncn1CCc1ccccc1OC	20.6 µM (active)	–
CC(=O)Nc1ccc(Nc2c([N+](=O)[O-])cc(S(C)(=O)=O)cc2[N+](=O)[O-])cc1	inactive	–
CCNC(=O)C1(C)CCCN(C(=O)c2c(C)noc2C)C1 (stereo not drawn)	inactive	–
CC1(C(=O)NS(=O)(=O)C2CC2)CCCN(C(=O)CSc2ccccc2)C1 (stereo not drawn)	inactive	–
O=C(C[C@H]1CC[C@@H](NC(=O)c2ccncc2)[C@@H](CO)O1)NCC1CC1	inactive	–
CC(Nc1nc(C(F)(F)F)nc2ccccc12)c1cccs1 (stereo not drawn)	20.6 µM (active)	–
CCc1nc2ccc(C(=O)Nc3cc(-c4ccccc4)ccc3OC)cn2c1N(CC)CC(=O)N(C)C	inactive	–
CC(C)(O)C(=O)NN(C(=O)c1ccccc1)c1cccc(Br)c1	inactive	–
Oc1ccccc1N1CCN(C(=S)NCc2ccccc2)CC1	inactive	–
COc1ccc(CNc2nccs2)cc1	inactive	–
CCOc1ccccc1NC(=O)Cn1nnc(C(=O)NCc2cccs2)c1N	0.461 µM (active)	–
CC(=O)c1ccc(OCC(=O)N(C)C2CCS(=O)(=O)C2)cc1 (stereo not drawn)	inactive	–

SMILES	Potency	activity, negative = less viability
CCc1c(N=O)c(-c2ccccc2)n(O)[n+]1[O-]	inactive	–
COc1ccc(C2OC(CCc3ccccc3)Cc3[nH]c(=S)[nH]c(=O)c32)cc1 (stereo not drawn)	inactive	–
Cc1ccc(Oc2cnn(-c3ccccc3)c(=O)c2Br)cc1	inactive	–
COc1ccccc1-c1cc(NC(C)=O)c2ncc(-c3ccc(F)cc3)n2c1	inactive	–
Nc1ncnc2c1ncn2[C@@H]1O[C@H](C(=O)NS(=O)(=O)c2c(Cl)nc3sccn23)[C@@H](O)[C@H]1O	inactive	–
CCOC(=O)C(C)n1cnc2c(nnn2-c2cccc(OC)c2)c1=O (stereo not drawn)	inactive	–
CCOC(=O)C(C(=O)c1ccccc1)C(c1ccccc1)c1nccc2ccccc12 (stereo not drawn)	inactive	–
COc1ccc(CNc2nc(NCc3ccc(OC)cc3)c3ncn(C4CCCC4)c3n2)cc1	7.31 µM (active)	–
CCCCC[C@@H]1C=C(C(=O)OCC)[C@H](c2ccccc2)N1S(=O)(=O)c1ccc(C)cc1	inactive	–
Cc1ccc(-c2nc3c(Cl)cc(C(F)(F)F)cn3c2Cc2cccc(Cl)c2)cc1	inactive	–
OC[C@@H]1CN(C2CCCC2)C[C@H](n2cnc3c(NC4CCC4)ncnc32)O1	inactive	–
CCOC(=O)C(NC(C)=O)C(=O)Nc1ccc(OC)cc1 (stereo not drawn)	inactive	–
C[C@@H]1Cn2cnc(C(=O)Nc3ccc(CNC(=O)OC(C)(C)C)cc3)c2C(=O)N1	inactive	–
CCCCCCNC(=O)O[C@H]1CN(C(=O)OC(C)C)N(C(=O)OC(C)C)[C@@H]2CN(S(=O)(=O)c3ccc(C)cc3)C[C@]12O	20.6 µM (active)	–
CN(C)c1ccc(C2N(C)C(=O)c3ccccc3N2C)cc1 (stereo not drawn)	inactive	–
C[C@@H]1CN([C@@H](C)CO)C(=O)c2cc(Br)cnc2O[C@@H]1CN(C)C(=O)C1CCCCC1	inactive	–
CCCCCCN1CCN(C2CN(Cc3cn(Cc4ccc(F)cc4)nn3)S(=O)(=O)C2)CC1 (stereo not drawn)	inactive	–
Cc1cc(C)cc(NS(=O)(=O)Cc2ccccc2)c1	inactive	–
COC(=O)C[C@@H]1C=C[C@@H](NC(=O)c2ccc3c(c2)OCO3)[C@@H](CO)O1	inactive	–
COCCNC(=O)c1ccc(Cn2c(SCC(=O)NCC3CCCO3)nc3ccc(Br)cc3c2=O)cc1 (stereo not drawn)	inactive	–
CCCOc1ccc(C(=O)CCC(=O)OC(C)C(=O)Nc2ccc(NC(C)=O)cc2)cc1 (stereo not drawn)	inactive	–
CC(=O)c1cccc(-c2cnc3c(NC=O)cc(-c4cccc(C(=O)N(C)C)c4)cn23)c1	inactive	–
O=C(CCN1CCCCC1)Nc1ccc(F)c(F)c1	inactive	–
COC(=O)c1sc(NC(=S)NC(=O)c2ccc(C)cc2)nc1C	inactive	–

SMILES	Potency	activity, negative = less viability
O=C(NCCS(=O)(=O)N1CCN(c2ccccc2)CC1)c1cc(=O)c2ccccc2o1	inactive	–
Cc1sc2ncnc(SCC(=O)NC3CCS(=O)(=O)C3)c2c1C (stereo not drawn)	inactive	–
O=C(C(=O)N1CCN(c2ccccc2)CC1)c1ccc2c(c1)OCO2	inactive	–
COc1ccc(CNC(=O)Cc2ccc(-c3ccccc3)cc2)cc1OC	14.6 µM (active)	–
CCn1c(COc2c(C)cccc2C)nnc1SCc1nc2ccccc2c(=O)[nH]1	inactive	–
CCC(C)NC(=O)c1ccc(N2CCC3(CC2)OCCO3)c([N+](=O)[O-])c1 (stereo not drawn)	inactive	–
C[C@H]1CN([C@@H](C)CO)C(=O)c2cc(-c3ccccc3F)cnc2O[C@H]1CN(C)C(=O)C1CCOCC1	inactive	–
Cc1ccc(Cl)cc1-c1ccc(/C=N/n2cnnc2)o1	inactive	–
CC(=O)c1cccc(-c2cnc3c(NC=O)cc(-c4ccccc4Oc4ccccc4)cn23)c1	inactive	–
COc1ccc2sc(-c3ccc(N(C)C)cc3)c(-c3ccc4cc[nH]c4c3)c2c1	inactive	–
CCCOc1ccc(C2NC(=O)NC(c3ccccc3)=C2C(C)=O)cc1OCC (stereo not drawn)	–	6.35% [at 9.24 µM]
CC(=O)Nc1ccc(S(=O)(=O)N(C)c2nc3ccccc3nc2Cl)cc1	inactive	–
O=C1NC[C@H](CCCCN2C[C@H](Cc3ccc(O)cc3)N(CC3CCCCC3)C(=O)C2=O)N(CCc2ccccc2)C1=O	inactive	–
COc1ccc(CC(N)c2csc(NC(=O)Cc3ccccc3)n2)cc1 (stereo not drawn)	23.1 µM (active)	–
COc1ccc(NC(=O)C2Cc3c(-c4cccc(NC(C)=O)c4)ccnc3O2)cc1OC (stereo not drawn)	inactive	–
CCNC(=O)C1(C)CCCN(Cc2noc(-c3ccccc3OC)n2)C1 (stereo not drawn)	inactive	–
Cc1nc2c(OCc3ccc(Cl)cc3)cccn2c1N(C)Cc1cccs1	16.4 µM (active)	–
Cc1ccc(S(=O)(=O)N2CCCCC2)cc1NC(=O)CCNC(=O)c1ccccc1Cl	inactive	–
CC1CN(C(=O)c2cccc(NS(=O)(=O)c3ccc(Br)cc3)c2)CC(C)O1 (stereo not drawn)	inactive	–
COc1ccc(/C=C(\C#N)c2c[nH]c3ccccc23)cc1	0.411 µM (active)	–
CCOc1ccc(CCN2C(=O)c3cccnc3C2=O)cc1OCC	inactive	–
